Measurements from ChEMBL document CHEMBL4513146, “CO-ADD screening of Karazin Kharkiv National University (Ukraine) compounds”.
Results with a measured potency or affinity are listed apart.

Test system: Staphylococcus aureus
Conditions: Concentration 32 ug.mL-1;; ASSAY_TEST Inhibition of Bacterial Growth; detection method Absorption (OD600); MEDIA CAMHB; plate type 384well; NBS; CORNING #3640; time 18 hr

In order of falling Inhibition:
1. O=c1c2sccc2n2c(=O)n(Cc3cccc(Cl)c3)nc2n1Cc1cccs1  18.24%
2. CCc1nnc2c(SCC(=O)Nc3cc(Cl)ccc3C)nc3ccccc3n12  13.83%
3. O=c1n(Cc2cccc(Cl)c2)nc2ccc(-c3ccccc3)nn12  13.35%
4. COc1cccc(-n2ccn3c(SCC(=O)c4ccc(Br)cc4)nnc3c2=O)c1  12.63%
5. COc1ccccc1NC(=O)Cn1nc2n(CCCOC(C)C)c(=O)c3ccccc3n2c1=O  11.96%
6. Cn1c(=O)c2ccc(C(=O)NC3CCCCC3)cc2n2c(=O)n(CC#N)nc12  10.61%
7. COc1ccc(NC(=O)Cn2nc3c(N4CCOCC4)nccn3c2=O)cc1Cl  10.11%
8. COC(=O)c1ccccc1NC(=O)CSc1nc2ccccc2n2c(C(C)C)nnc12  10.06%
9. Cc1cc2nn(CC(=O)Nc3ccc(F)c(F)c3)c(=O)n2c(Nc2ccc(F)c(C)c2)n1  9.7%
10. CC(=O)c1ccc(NC(=O)Cn2nc3ccc(-c4ccc(C)c(C)c4)nn3c2=O)cc1  9.12%
11. CC(C)c1nnc2c(=O)n(CC(=O)Nc3ccc(Cl)c(Cl)c3)c3ccccc3n12  8.95%
12. O=C(CSc1nnc2c(=O)n(-c3ccccc3)ccn12)Nc1ccc2c(c1)OCCO2  8.84%
13. N#CCn1nc2n(CCC(=O)NC3CCCCC3)c(=O)c3ccccc3n2c1=O  8.56%
14. Cc1c(Cl)cccc1NC(=O)CSc1nc2ccccc2n2c(C)nnc12  7.92%
15. COc1ccc(NC(=O)Cn2nc3ccc(Sc4ccccc4)nn3c2=O)cc1  7.63%
16. CCC(C)NC(=O)Cn1nc2n(CC(C)C)c(=O)c3ccc(C(=O)NC4CCCCC4)cc3n2c1=O (stereo not given)  7.36%
17. CSc1cccc(NC(=O)Cn2nc3c(Oc4ccccc4C)nccn3c2=O)c1  6.72%
18. COc1ccc(-c2cc3c4nn(CC(=O)Nc5ccc(OC)cc5OC)c(=O)n4ccn3n2)cc1  6.72%
19. CCOc1ccccc1NC(=O)Cn1nc2c3cc(-c4ccc(Cl)cc4)nn3ccn2c1=O  6.48%
20. O=C(Cn1nc2ccc(SCc3ccc(Cl)cc3)nn2c1=O)Nc1ccccc1  5.05%
21. COc1ccc(NC(=O)Cn2c(=O)c3nnc(C(C)C)n3c3ccccc32)cc1  4.5%
22. O=S(=O)(c1ccc2nncn2c1)N(Cc1cccc(Cl)c1)c1ccc2c(c1)OCO2  4.03%
23. CCc1cccc(NC(=O)Cn2nc3ccc(SC(C)C)nn3c2=O)c1  3.75%
24. Cc1ccc(NC(=O)Cn2nc3c(N4CCCC4)nccn3c2=O)cc1Cl  3.49%
25. O=C(Cn1nc2c(N3CCOCC3)nc3ccccc3n2c1=O)Nc1ccccc1Br  3.23%
26. CCC(Sc1nnc2c(=O)n(-c3cccc(OC)c3)ccn12)C(=O)Nc1cc(F)ccc1F (stereo not given)  3.22%
27. O=C(Cn1nc2c(Oc3ccccc3)nccn2c1=O)Nc1ccc(F)cc1Cl  2.27%
28. O=S(=O)(c1ccc2nncn2c1)N(Cc1ccccc1)c1ccc(F)c(F)c1  -0.12%
29. CC1CCCN(c2nccn3c(=O)n(CC(=O)Nc4ccc(F)cc4F)nc23)C1 (stereo not given)  -0.93%
30. Cc1ccc(CN(c2ccc3c(c2)OCO3)S(=O)(=O)c2ccc3nnc(C)n3c2)cc1  -0.98%
31. Cc1cc(C)c(NC(=O)Cn2nc3c(N4CCCC(C)C4)nccn3c2=O)c(C)c1 (stereo not given)  -1.28%
32. CCCCOc1ccc(-c2cc3c4nnc(SCC(=O)NCc5ccc(OC)cc5)n4ccn3n2)cc1  -2.43%
33. C=Cc1ccc(CN(c2ccc(F)c(F)c2)S(=O)(=O)c2cccn3cnnc23)cc1  -2.72%
34. Cc1ccc(-c2ccc3nn(CC(=O)Nc4cccc(Cl)c4)c(=O)n3n2)cc1C  -4.46%
35. Cc1cc(C)c(NC(=O)Cn2nc3ccc(SCc4ccc(Cl)cc4)nn3c2=O)c(C)c1  -5.02%
36. O=c1c2nnc(-c3ccc([N+](=O)[O-])cc3)n2ccn1-c1ccc(F)c(F)c1  -6.17%
37. Cc1ccc(NC(=O)Cn2nc3ccc(SC4CCCCC4)nn3c2=O)cc1C  -6.2%
38. Cc1ccc(CNC(=O)Cn2nc3c(Sc4cccc(F)c4)nccn3c2=O)cc1  -7.34%
39. Cc1ccc(-c2noc(Cn3nc4ccc(-c5ccccc5)nn4c3=O)n2)cc1  -9.52%
40. Cc1ccc(NC(=O)CSc2nc3ccccc3n3cnnc23)c(Br)c1  -13.31%

Test system: Escherichia coli
Conditions: Concentration 32 ug.mL-1;; ASSAY_TEST Inhibition of Bacterial Growth; detection method Absorption (OD600); MEDIA CAMHB; plate type 384well; NBS; CORNING #3640; time 18 hr

In order of falling Inhibition:
1. CC(C)c1nnc2c(=O)n(CC(=O)Nc3ccc(Cl)c(Cl)c3)c3ccccc3n12  5.48%
2. Cc1c(Cl)cccc1NC(=O)CSc1nc2ccccc2n2c(C)nnc12  3.58%
3. COc1ccccc1NC(=O)Cn1nc2n(CCCOC(C)C)c(=O)c3ccccc3n2c1=O  2.24%
4. CCOc1ccccc1NC(=O)Cn1nc2c3cc(-c4ccc(Cl)cc4)nn3ccn2c1=O  1.3%
5. Cn1c(=O)c2ccc(C(=O)NC3CCCCC3)cc2n2c(=O)n(CC#N)nc12  1.2%
6. O=c1n(Cc2cccc(Cl)c2)nc2ccc(-c3ccccc3)nn12  0.79%
7. COc1cccc(-n2ccn3c(SCC(=O)c4ccc(Br)cc4)nnc3c2=O)c1  0.58%
8. N#CCn1nc2n(CCC(=O)NC3CCCCC3)c(=O)c3ccccc3n2c1=O  0.43%
9. CCc1cccc(NC(=O)Cn2nc3ccc(SC(C)C)nn3c2=O)c1  -0.03%
10. CCc1nnc2c(SCC(=O)Nc3cc(Cl)ccc3C)nc3ccccc3n12  -0.41%
11. Cc1ccc(NC(=O)Cn2nc3c(N4CCCC4)nccn3c2=O)cc1Cl  -0.46%
12. O=C(CSc1nnc2c(=O)n(-c3ccccc3)ccn12)Nc1ccc2c(c1)OCCO2  -1.03%
13. COc1ccc(NC(=O)Cn2nc3c(N4CCOCC4)nccn3c2=O)cc1Cl  -1.05%
14. O=c1c2nnc(-c3ccc([N+](=O)[O-])cc3)n2ccn1-c1ccc(F)c(F)c1  -1.2%
15. O=C(Cn1nc2c(N3CCOCC3)nc3ccccc3n2c1=O)Nc1ccccc1Br  -2.52%
16. Cc1cc(C)c(NC(=O)Cn2nc3c(N4CCCC(C)C4)nccn3c2=O)c(C)c1 (stereo not given)  -2.83%
17. CSc1cccc(NC(=O)Cn2nc3c(Oc4ccccc4C)nccn3c2=O)c1  -2.85%
18. CC1CCCN(c2nccn3c(=O)n(CC(=O)Nc4ccc(F)cc4F)nc23)C1 (stereo not given)  -3.03%
19. CCC(C)NC(=O)Cn1nc2n(CC(C)C)c(=O)c3ccc(C(=O)NC4CCCCC4)cc3n2c1=O (stereo not given)  -3.14%
20. Cc1ccc(CN(c2ccc3c(c2)OCO3)S(=O)(=O)c2ccc3nnc(C)n3c2)cc1  -3.16%
21. COC(=O)c1ccccc1NC(=O)CSc1nc2ccccc2n2c(C(C)C)nnc12  -3.26%
22. COc1ccc(-c2cc3c4nn(CC(=O)Nc5ccc(OC)cc5OC)c(=O)n4ccn3n2)cc1  -3.4%
23. Cc1cc2nn(CC(=O)Nc3ccc(F)c(F)c3)c(=O)n2c(Nc2ccc(F)c(C)c2)n1  -3.91%
24. CC(=O)c1ccc(NC(=O)Cn2nc3ccc(-c4ccc(C)c(C)c4)nn3c2=O)cc1  -4.24%
25. O=C(Cn1nc2ccc(SCc3ccc(Cl)cc3)nn2c1=O)Nc1ccccc1  -4.3%
26. O=C(Cn1nc2c(Oc3ccccc3)nccn2c1=O)Nc1ccc(F)cc1Cl  -4.59%
27. O=c1c2sccc2n2c(=O)n(Cc3cccc(Cl)c3)nc2n1Cc1cccs1  -5.83%
28. O=S(=O)(c1ccc2nncn2c1)N(Cc1ccccc1)c1ccc(F)c(F)c1  -6.68%
29. COc1ccc(NC(=O)Cn2c(=O)c3nnc(C(C)C)n3c3ccccc32)cc1  -6.7%
30. CCC(Sc1nnc2c(=O)n(-c3cccc(OC)c3)ccn12)C(=O)Nc1cc(F)ccc1F (stereo not given)  -7.17%
31. CCCCOc1ccc(-c2cc3c4nnc(SCC(=O)NCc5ccc(OC)cc5)n4ccn3n2)cc1  -7.34%
32. Cc1cc(C)c(NC(=O)Cn2nc3ccc(SCc4ccc(Cl)cc4)nn3c2=O)c(C)c1  -8.63%
33. Cc1ccc(-c2ccc3nn(CC(=O)Nc4cccc(Cl)c4)c(=O)n3n2)cc1C  -9.75%
34. Cc1ccc(NC(=O)CSc2nc3ccccc3n3cnnc23)c(Br)c1  -9.92%
35. COc1ccc(NC(=O)Cn2nc3ccc(Sc4ccccc4)nn3c2=O)cc1  -10.85%
36. O=S(=O)(c1ccc2nncn2c1)N(Cc1cccc(Cl)c1)c1ccc2c(c1)OCO2  -10.92%
37. Cc1ccc(-c2noc(Cn3nc4ccc(-c5ccccc5)nn4c3=O)n2)cc1  -11.36%
38. Cc1ccc(CNC(=O)Cn2nc3c(Sc4cccc(F)c4)nccn3c2=O)cc1  -12.92%
39. Cc1ccc(NC(=O)Cn2nc3ccc(SC4CCCCC4)nn3c2=O)cc1C  -13.15%
40. C=Cc1ccc(CN(c2ccc(F)c(F)c2)S(=O)(=O)c2cccn3cnnc23)cc1  -13.7%
